From publication PMC5540273 (PLoS ONE, 2017)

Columns and labels:
Conditions in all cases: concentration: 1 μM, replicates: in singlicate; n = 1
MST1 = test system: T1, MST1
T1 construct: gene STK4

MST2 = test system: T2, MST2
T2 construct: gene STK3

MST3 = test system: T3, MST3
T3 construct: gene STK24

MST4 = test system: MST4
MTOR = test system: MTOR
MUSK = test system: MUSK
MYLK2 = test system: MYLK2
MYLK4 = test system: MYLK4
MYLK = test system: MYLK
MYO3A = test system: MYO3A
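Also: KINOMEscan kinase panel screen.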

| Structure (SMILES) | %Inh (MST1) | %Inh (MST2) | %Inh (MST3) | %Inh (MST4) | %Inh (MTOR) | %Inh (MUSK) | %Inh (MYLK2) | %Inh (MYLK4) | %Inh (MYLK) | %Inh (MYO3A) |
| --- | --- | --- | --- | --- | --- | --- | --- | --- | --- | --- |
| Cc1c(Cn2c(C)nn3c(=O)cc(N4CCOC(C)C4)nc23)cccc1C(F)(F)F (centres unmarked) [GSK2344444] | 0% | 0% | 2% | 0% | 28% | 0% | 8% | 1% | 0% | 7% |
| Cn1ccc2ncnc(Oc3ccc(NC(=O)Nc4ccncc4)c(Cl)c3)c21 | 0% | 0% | 0% | 0% | 11% | 0% | 11% | 0% | 0% | 14% |
| CCCCCc1nc2c(N)ncnc2n1CCCCC [SKF-97255] | 0% | 0% | 0% | 0% | 0% | 0% | 6% | 12% | 17% | 1% |
| Cn1cc(-c2ccc3c(c2)CCN3C(=O)Cc2ccccc2Cl)c2c(N)ncnc21 [GSK2608885] | 95.3% | 64% | 30% | 13% | 8% | 29% | 8% | 2% | 12% | 34% |
| CN1c2ccc(NCc3ccc(F)cc3)cc2-c2c(cnn2C)S1(=O)=O | 0% | 28% | 0% | 0% | 20% | 3% | 0% | 0% | 12% | 0% |
| CC(C)(C)n1cnc2c(N)ncnc21 [SKF-97359] | 9% | 0% | 44% | 0% | 6% | 0% | 0% | 0% | 27% | 0% |
| Cc1cccc(-c2nc(-c3ccc(S(C)(=O)=O)cc3)sc2-c2ccncc2)c1 | 5% | 0% | 5% | 0% | 0% | 0% | 0% | 0% | 6% | 7% |
| N#Cc1c(N2CCOCC2)sc(-c2ccn[nH]2)c1-c1ccc(Cl)cc1 | 21% | 0% | 19% | 0% | 0% | 0% | 8% | 5% | 23% | 3% |
